# From PubChem
# Shiga toxin inh = inhibitors of Shiga toxin in Vero cells. Vero cells, Shiga toxin protein synthesis inhibition reporter. inhibition, % at 38.7 µM. 290,000 tested, 9.2% active. AID 2315; in the data active = inhibition mostly above about 28%, no sharp cut-off; inactive = mostly below about 43%; also: 0% is about no effect
# LmPK inhibitor = blocks Leishmania mexicana pyruvate kinase activity. Q27686. purified LmPK, Kinase-Glo ATP luminescence, 1 h. Potency, µM (top dose mostly 57.5 µM), for inactives: top-dose activity change, negative = inhibition, most hits filed as inhibitors. 290,000 tested, 0.37% active; also: potency is read from the fitted curve at half-maximal effect; % is scaled to controls: 0 for no effect and ±100 for the full control effect
# Target sequence (Q27686 whole entry, looked up): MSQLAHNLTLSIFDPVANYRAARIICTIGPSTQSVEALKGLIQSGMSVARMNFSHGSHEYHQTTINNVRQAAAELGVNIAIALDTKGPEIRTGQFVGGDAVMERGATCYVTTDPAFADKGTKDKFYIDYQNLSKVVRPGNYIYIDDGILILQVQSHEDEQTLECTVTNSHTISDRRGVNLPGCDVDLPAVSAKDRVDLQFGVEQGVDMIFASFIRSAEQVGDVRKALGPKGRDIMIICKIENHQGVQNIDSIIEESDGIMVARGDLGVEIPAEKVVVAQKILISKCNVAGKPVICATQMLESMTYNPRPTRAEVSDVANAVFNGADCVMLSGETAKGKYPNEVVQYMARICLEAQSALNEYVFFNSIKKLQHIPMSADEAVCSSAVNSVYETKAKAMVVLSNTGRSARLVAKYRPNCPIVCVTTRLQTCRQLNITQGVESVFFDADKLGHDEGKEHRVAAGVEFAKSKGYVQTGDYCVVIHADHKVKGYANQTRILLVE
#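 Purified LmPK (0.1 nM) converted ADP (0.1 mM) to ATP with PEP (0.5 mM) in imidazole buffer pH 7.2 with KCl and MgCl2, 1 h at room temperature. ATP was read by Kinase-Glo luminescence; data normalized to uninhibited and no-enzyme controls.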
# Cycloheximide cs = counter-screen for Shiga toxin inhibitors: cycloheximide protein synthesis inhibition. cell reporter, cycloheximide protein synthesis inhibition counterscreen. max response, %. 300,000 tested, 12% active. AID 2314; in the data active = max response mostly above about 13%, no sharp cut-off; inactive = mostly below about 14%; also: read at 38.3 µM for the half of the compounds with a filed dose; 0% is about no effect
# Pf growth 96h = P. falciparum growth inhibition at 96 hours | P. falciparum luciferase reporter growth, 96 h | Potency, µM (highest dose often 28.7 µM), for the others: at the highest dose activity change, negative = inhibition, hits mostly inhibitors | 320,000 tested, 6.9% active; also: potency is read from the fitted curve at half-maximal effect; % is scaled to controls: 0 for no effect and ±100 for the full control effect
#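 P. falciparum expressing integrated firefly luciferase, in erythrocytes at 2% hematocrit, 0.05% parasitemia, incubated with compounds 96 h at 37 C, 5% CO2. Growth inhibition read as loss of luminescence; two-generation exposure targets delayed-death apicoplast inhibitors.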
# Pf growth 48h = inhibits P. falciparum growth in the first generation, 48 h; P. falciparum luciferase growth in erythrocytes, 48 h; Potency, µM (top dose mostly 28.7 µM), for inactives: at the top dose activity change, negative = inhibition, hits mostly inhibitors; 310,000 tested, 5.9% active; AID 504832; also: potency is read from the fitted curve at half-maximal effect; % is scaled to controls: 0 for no effect and ±100 for the full control effect
#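 Read-out is firefly luciferase luminescence from an integrated reporter in P. falciparum, so falling signal marks reduced parasite growth. Infected erythrocytes were at 2% hematocrit and 0.1% parasitemia (final) in Albumax-supplemented RPMI 1640.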
# * hit, by the source's call; i = inactive; ? = inconclusive; · = not tested or not shown; + = active, no number. Rows were chosen to be rich in hits. Some 22% of all compounds tested hit in one or more screens of this group. Unless noted, calls follow the shape of the dose curve; as a rule, active = well fitted inhibition curve with a large enough effect; inconclusive = small, poorly fitted or top-dose-only effect, or another doubt; inactive = no such curve, though single readings can be large or run the other way.
SMILES,Shiga toxin inh,LmPK inhibitor,Cycloheximide cs,Pf growth 96h,Pf growth 48h
COCCN(C(=O)COC(=O)C1CC1C)c1c(N)n(Cc2ccccc2)c(=O)[nH]c1=O (centres undefined),·,·,·,14%,?
CCCCOC1CC(c2ccc(OCc3ccc(OC)cc3)c(OC)c2)N(C)O1 (centres undefined),85*,-2%,24*,0%,?
CC(=O)OCCn1c2nc(=O)[nH]c(=O)c-2nc2cc(C)c(C)cc21,-13,0%,-3,?,?
CCCn1c(=O)c(C(=O)Nc2ccccc2)c(O)c2ccccc21,16,-2%,-1,3%,33%
Cc1cc(NC(=O)CCC(=O)N(c2ccc(F)cc2)C(C(=O)NC2CCCC2)c2ccc(C)o2)no1 (centres undefined),13,14%,18,32%,9.3µM*
CCn1nc(C)c(Br)c1Nc1ccc(Br)cc1,15,10%,-4,-16%,-24%
CCCS(=O)(=O)c1c(S(=O)(=O)CCC)c2cnccn2c1C(=O)c1ccc(CC)cc1,-4,9%,-3,·,3.3µM*
CCCCN(C)C(=O)CCCc1c[nH]c2ccccc12,42*,8%,17*,14%,?
N#Cc1cccc(S(=O)(=O)NCC(=O)OCC(=O)NCc2ccccc2)c1,·,·,·,25%,15%
Cc1cccc(N(C(=O)Cn2nnc(-c3ccccc3F)n2)C(C(=O)NC(C)(C)C)c2ccncc2)c1 (centres undefined),-8,0%,-2,10%,17%
N[C@H](Cc1c[nH]c2ccccc12)C(=O)O,·,·,·,1.5µM*,4%
CCc1ccccc1NC(=O)C1CCCN(c2nccc(C)n2)C1 (centres undefined),-5,0%,-1,-1%,?
O=C(COC(=O)c1ccc2c(c1)OCO2)Nc1ccccc1,41*,-6%,13*,13%,-2%
O=C(NNC(=O)C1CC(c2cccs2)=NO1)NC1CCCCC1 (centres undefined),-5,-1%,-1,7%,16%
O=c1c2ccccc2nc(-c2ccccc2)n1Cc1ccc(Cl)cc1,42,-3%,5,·,5%
O=C(NCc1ccccc1Cl)C(=O)NCC1OCCN1S(=O)(=O)c1ccc(F)cc1 (centres undefined),-1,0%,-2,-8%,-12%
CCOC(=O)c1ccc(NC(=O)c2nc[nH]c2C(=O)NC2CCN(C(=O)OC(C)(C)C)CC2)cc1,17,10%,3,?,10µM*
Cc1ccc(/C=C2/CCc3c([nH]c4ccccc34)C2=O)cc1,52*,1%,29*,i,419%
CC(=O)NC1(C(F)(F)F)NC(=O)N(CCc2ccccc2)C1=O (centres undefined),-7,-1%,-2,31%,-9%
C=CCN1C(=O)C2(NNc3ccccc3O2)c2ccccc21 (centres undefined),-20,1%,6,12µM*,·
O=C1/C(=C/c2cccs2)SC(=S)N1c1ccccc1,36,3%,-3,30%,10%
CCN(CC)Cc1c(-c2ccccc2)[nH]c2ccc(C)cc2c1=O,35*,7%,29*,?,·
O=C(O)/C=C/C(=O)c1ccc2c(c1)NC(=O)CO2,-21,-18%,-2,3.3µM*,1.9µM*
NS(=O)(=O)c1ccc(N/N=C/c2ccccc2Br)cc1,29,0%,14,54%,19%
Cc1ccc(NC(=O)CN(Cc2ccccc2)S(C)(=O)=O)cc1C,-15,0%,-2,15%,6%
SMILES,Shiga toxin inh,LmPK inhibitor,Cycloheximide cs,Pf growth 96h,Pf growth 48h
S=c1[nH]nc(-c2cccnc2)n1C1CCCCC1,-19,8.9µM*,-5,6%,5%
CC(=O)N/N=c1\sc2ccccc2n1C,29,-5%,1,?,-8%
O=[N+]([O-])c1ccccc1N/N=C/c1cc2ccccc2nc1Cl,+,8%,38,·,91%
O=C(NC(=S)Nn1cnnc1)c1cccc(Br)c1,-12,-18%,7,10%,14%
COc1ccccc1N1CCN(C(=O)c2ccc3c(c2)CCN3S(=O)(=O)c2ccccc2)CC1,46,-1%,40,?,8.3µM*
CC(=O)c1ccc(NC(=O)CCOc2cc(C)ccc2C)cc1,115*,5%,41*,50%,29%
Cc1ccc(C(=O)NC(=C(Cl)Cl)S(=O)(=O)c2ccc(C)cc2)cc1,24,1%,13,3%,9%
O=[N+]([O-])c1ccc(O)c(C=Nc2ccc3c(c2)OCCO3)c1,108*,2%,112*,25%,248%
COc1ccc(C(=O)NCCCn2ccnc2)cc1,5,0%,17,0%,-20%
Cc1ccc2[nH]c3c(c2c1)CC/C(=C/c1ccccc1)C3=O,32,1%,23*,·,48%
COCCn1c(N)c(N(Cc2ccccc2)C(=O)CSCC(=O)Nc2ccc(OC)cc2)c(=O)[nH]c1=O,·,·,·,-1%,-13%
COc1ccc2c(c1)CC/C(=C\Nc1ccc3c(c1)OCO3)C2=O,38,-1%,77*,·,4%
Cc1nc([N+](=O)[O-])cn1CC(=O)Nc1ccc(F)c(Cl)c1,1,2%,3,?,-4%
Cc1nc2cc(C(=O)N3c4ccccc4CC3C)ccc2s1 (centres undefined),25,-4%,10,?,?
COc1ccc(Nc2nc(N3CCN(S(=O)(=O)N(C)C)CC3)nc3ccccc23)cc1,-8,-6%,-1,8.3µM*,10µM*
CCOC(=O)CC(=O)CSc1ncc(C(=O)OCC)c(N)n1,16,3%,2,10%,47%
COC(=O)c1ccc(/C=C/C(=O)OCC(=O)Nc2ncc(Cl)cc2Cl)cc1,·,·,·,?,12µM*
O=C(N/N=C/c1c(Cl)cccc1Cl)c1cccc(F)c1,14,5%,17,9%,33%
CCC(C)c1ccc(S(=O)(=O)N2CCN(CC(O)COCC3CCCO3)CC2)cc1 (centres undefined),·,·,·,8%,6%
Cc1cc(C)cc(OCc2nnc(SCC(=O)N3CCCCC3)o2)c1,-4,10%,-1,0%,4%
Cc1ccc(-n2c(C)cc(C(=O)COc3c(CO)cc(F)cc3CO)c2C)cc1C,-9,0%,-2,9.3µM*,?
CCn1c(CC(=O)Nc2ccccc2)nnc1SCC(=O)Nc1nnc(C)s1,-8,-3%,-3,-18%,10%
Clc1ccc2nc(C3CCN(Cc4nnnn4C4CCCCC4)CC3)[nH]c2c1,10,1%,1,-23%,12µM*
CC1CCCN(CCCNC(=O)C2CC(=O)N(c3ccc(F)c(Cl)c3)C2)C1 (centres undefined),-7,2%,-5,8%,15µM*
C#CCOCCOCCOCCNc1nc(N2CCN(C(=O)[C@H]([C@@H](C)CC)n3cc(CCC(=O)O)nn3)CC2)nc(N2CCN(C(=O)[C@H](C)n3cc(CCCN=C(N)N)nn3)CC2)n1,-8,-5%,-3,-25%,-3%
Cc1cccn2c(CN3CCNC(=O)CC3)c(C(=O)N(C)CCc3ccccc3)nc12,-7,-2%,-3,1.9µM*,10%
COc1ccc2oc(=Nc3ccccc3)c(-c3nc4ccccc4[nH]3)cc2c1,71*,-8%,59*,49%,67%
CS(=O)(=O)N1CCC(Oc2ccccc2C(=O)NCCCc2cccnc2)CC1,-2,4%,1,9.3µM*,-11%
COC(=O)C1=C(C)N(Cc2ccccc2)C(=NCCc2c[nH]c3ccccc23)N[C@H]1c1cccc(C(F)(F)F)c1,6,-3%,-2,13µM*,?
CCOC(=O)CSc1nc(N)c(C#N)cc1C#N,42*,-1%,23,37%,34%
